# Data from PubChem BioAssay (NCI).
# About 83,000 compounds went through this panel and 20% of them were active in at least one assay; those are over-represented in the sample as a whole.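 The endpoint reported here, percent growth, reads 100 for growth as untreated, 0 for no net growth and -100 for all cells dead.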 A number with no mark means an inactive call. Activity calls are given as the source filed them. How the source made its calls: active means growth percent below 10; inactive means the rest.
# Test system: A549/ATCC NSCLC
# Test: NCI-60 one-dose screen, 48 h (100 = growth as untreated, 0 = no growth, -100 = all killed)
# Details: 10 µM unless noted
row,Compound,growth
1,COc1ccc2c(c1)CC[C@@H]1[C@@H]2CC[C@]2(C)c3c(cc(C#N)c4c3sc3ccccc34)C[C@@H]12,106%
2,O=C(c1c[nH]c2ccccc12)c1n[nH]c(=S)n1-c1ccc([N+](=O)[O-])cc1,81%
3,Cc1c2cnccc2c(C)c2c1c1cc(CO)ccc1n2C,-28.2% (active)
4,COc1cc(-c2nccc3[nH]c(-c4cccc5[nH]ccc45)nc23)cc(OC)c1OC,17.3%
5,Clc1ccc(-c2nc(C(Cl)Cl)nc3cc(-c4ccccc4)nn23)cc1,-12.7% (active)
6,CC1=Nc2cnc(Nc3ccc(N4CCCCC4)cc3)nc2Nc2ccccc21,79.8%
7,CN(C)c1ccc([C@@H](C(=O)Nc2cccc([N+](=O)[O-])c2)N(C(=O)c2cc3ccccc3[nH]2)c2cccc([N+](=O)[O-])c2)cc1,92.9%
8,O=C(CSc1nnnn1-c1ccccc1)Nc1ccc(Oc2ccccc2)cc1,101%
9,COc1cc(/C=C/C(=O)c2cccc(-n3cc(-c4ccc(Cl)cc4)[nH]c3=O)c2)ccc1O,77.3%
10,Oc1c(CN2CCC(N3CCOCC3)CC2)cc(Cc2cc(CN3CCC(N4CCOCC4)CC3)c(O)c3ncccc23)c2cccnc12,18.5%
11,c1ccc2cc(Cn3cc(CSc4nc5ccccc5s4)nn3)ccc2c1,93.4%
12,CN(C)Cc1cc(C(C)(C)C)cc(Br)c1O,109%
13,CCN(CC)CCOc1ccc(/C(=C(\C)Cc2ccc(OC)cc2)c2ccc(OC(=O)NCc3ccccc3)cc2)cc1,48.1%
14,C=C1C(=O)O[C@H]2[C@H]1CC/C(COC(=O)NCc1ccc(Cn3c(=O)sn(-c4ccc(I)cc4)c3=O)cc1)=C\CC[C@@]1(C)O[C@@H]21,94.9%
15,O=c1oc2ccccc2cc1-c1nn(-c2ccccc2)cc1-c1nn[nH]n1,97.7%
16,O=c1oc2c(cc1-c1ccccc1)c(=O)[nH]c1ccccc12,97.7%
17,CC1=C(Cl)C(=O)c2cc(C)ccc2C1=O,101%

# Test system: 786-0 renal
# Test: as above
# Details: 10 µM unless noted
row,Compound,growth
1,O=c1oc2c(cnc3ccccc32)cc1-c1cccc(Cl)c1,106%
2,CCOC(=O)c1c(C)nc2c(c1N)C(=O)C(=O)N2Cc1ccc(OC)cc1,39.7%
3,CCNC(=O)N1CCc2c(Br)c3c(c(OC)c2C1Cc1ccc(OC)cc1)OCO3 (stereo unspecified),31.2%
4,COc1cc2c(c(OC)c1OC)CCC(c1cccc(C(=O)Nc3ccc(Br)cc3)c1)O2 (stereo unspecified),84.1%
5,OC1CSSC1Cn1cnc2c(Nc3ccc(OCc4cccc(F)c4)c(Cl)c3)ncnc21 (stereo unspecified),69.5%
6,Cc1ccc(OCCOCCOCCOc2ccc(C)n(O)c2=S)c(=S)n1O,40.9%
7,C=CN(C(=O)N1CCN(c2cc3c(cc2F)c(=O)c(C(=O)O)cn3C2CC2)CC1)c1nc(-c2ccc(Cl)cc2)cs1,82.8%
8,C#CCOc1cccc(Nc2ncnc3cc(NC(=O)CCl)ccc23)c1,-69.1% (active)
9,Cc1nc2ccccc2c(/C=C/c2ccc(F)cc2)c1C(=O)/C=C/c1ccccc1,24.1%
10,COc1cc(/C=C/C(=O)N2CCN(C(=O)c3cc(OC)c(OC)c(OC)c3)CC2)ccc1OCCCOc1cc2c(cc1OC)C(=O)N1CCC[C@H]1C=N2,11.7%
11,O=C(NC1CCC(Br)CC1)C1CCCC(S(=O)(=O)NC2CCCCC2)C1 (stereo unspecified),36% [25 µM]
12,COc1cc(/C=C/c2cn[nH]c2-c2ccc(C)cc2)cc(OC)c1OC,37.1%
13,COc1ccc(C/C(C)=C(\c2ccc(Cl)cc2)c2ccc(OCCN3CCCC3)cc2)cc1,83.7%
14,CN(C)Cc1ccc(NC(=O)c2cncc(C#Cc3cnc(N)c4ncccc34)c2)cc1C(F)(F)F,-73.4% (active)
15,COC(=O)c1c(C)nc(C)c2c1C(=O)C=C(NCc1ccccc1)C2=O,84.7%
16,N#CSc1c[nH]c2ccc(/C=C/C(=O)/C=C(O)/C=C/c3ccc4[nH]cc(SC#N)c4c3)cc12,13.9%
17,Cc1ccc(-c2nc(SCC(=O)N3CCN(c4cc5c(cc4F)c(=O)c(C(=O)O)cn5C4CC4)CC3)nc(Cl)c2C#N)cc1,97.8%
18,COC(=O)/C=C1/SC(=NCc2ccccc2)N(CCc2c[nH]c3ccccc23)C1=O,89.4%
19,C=C(C)[C@@H]1CC[C@]2(C(=O)N3CCN(C)CC3)CC[C@]3(C)[C@H](CC[C@@H]4[C@@](C)(CCC(=O)O)[C@H](C(=C)C)CC[C@]43C)[C@@H]12,90.2%
